# According to PubChem BioAssay (NCATS):
# Results filed as inconclusive are left out. Where a call stands in place of a potency, no number is given. Calls of active or inactive are those of the source. Calls follow the shape of the dose curve; as a rule, active = well fitted curve in the direction sought with a large enough effect; inconclusive = small, poorly fitted or top-dose-only effect, or another doubt; inactive = no such curve, though single readings can be large; an effect the other way counts as inactive or inconclusive.
# Legend:
# [1] = qHTS to identify inhibitors of the type 1 interferon - major histocompatibility complex class I in skeletal muscle: primary screen against the NCATS Mechanism Interrogation Plate v5.0 (MIPE) Libary (AID 1347411); conditions: iHSKM cells + IFN-b, HiBiT-tagged MHC-I luminescence, 24 h; series mostly up to 45.8 µM; also: nearly all actives have a fitted effect of over 65% in size; also: potency is read from the fitted curve at half-maximal effect
# Summary of the method: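 Seed engineered human myoblasts (HLA-B HiBit) in medium without dexamethasone containing 4 ng/ml IFN-beta; after 1 hr add compound titrations (top 46 uM final). Incubate 24 hrs at 37 C, lyse 10 min with HiBiT reagent, read luminescence.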
# [2] = target: Calcium and integrin-binding protein 1 (Homo sapiens) (UniProt Q99828); test: Primary qHTS for Identification of Calcium Integrin Binding Protein 1 (CIB1) Competitor (AID 1508620); conditions: CIB1-GST / FITC-alphaIIb peptide fluorescence polarization; series mostly up to 114 µM;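 also: GST tagged CIB1 binding a fluorescein labelled alphaIIb integrin peptide tracer; top concentration of the series differs between compounds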
# Chain of Calcium and integrin-binding protein 1 (Homo sapiens) (Q99828 whole entry, looked up): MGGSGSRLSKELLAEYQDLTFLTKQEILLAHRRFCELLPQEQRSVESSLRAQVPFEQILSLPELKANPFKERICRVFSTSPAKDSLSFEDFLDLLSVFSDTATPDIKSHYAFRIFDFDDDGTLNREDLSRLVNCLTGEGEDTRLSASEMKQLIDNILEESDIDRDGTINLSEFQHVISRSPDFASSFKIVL
# Summary of the method: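 Fluorescence polarization competition: CIB1-GST (1 uM final) preincubated with compound 15 min at room temperature, then FITC-labeled alphaIIb peptide (100 nM final) added for another 15 min. Polarization read at Ex 480/Em 540.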
# [3] = target: Calcium and integrin-binding protein 1 (Homo sapiens) (UniProt Q99828); test: Confirmatory qHTS for Identification of Calcium Integrin Binding Protein 1 (CIB1) Competitor (AID 1508617); conditions: CIB1 binding competition assay, biochemical qHTS; also: potency is read from the fitted curve at half-maximal effect; nearly all actives have a fitted effect of over 65% in size
# Summary of the method: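 Binding competition between test compounds and fluorescent alphaIIb peptide for 1 uM CIB1-GST is monitored by FP at 480/540 nm. Final compound range is up to 114 uM; unlabeled peptide serves as reference competitor.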
# [4] = target: Calcium and integrin-binding protein 1 (Homo sapiens) (UniProt Q99828); test: Validation qHTS for Identification of Calcium Integrin Binding protein 1 (CIB1) Competitor (AID 1508618); conditions: CIB1-GST / FITC-alphaIIb peptide fluorescence polarization; series mostly up to 114 µM
# Summary of the method: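 In this qHTS validation, the LOPAC set (up to 114 uM) was tested for blocking CIB1 binding to a fluorescein-tagged alphaIIb peptide, with FP detection at 480/540 nm.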
# [5] = Confirmatory qHTS for small molecule stabilizers of the endoplasmic reticulum resident proteome: Secreted ER Calcium Modulated Protein (SERCaMP) assay (AID 1508628); conditions: SERCaMP secreted luciferase ER calcium/proteostasis reporter; series mostly up to 156 µM; also: nearly all actives have a fitted effect of over 40% in size
# Summary of the method: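 Reporter secretion upon ER calcium depletion (100 nM thapsigargin, 4 h, 37C) is measured as medium luminescence with coelenterazine, after 16 h compound pretreatment of SH-SY5Y-GLuc-SERCaMP cells; primary at three concentrations up to 38.3 uM, follow-up at 11 (up to 76.6 uM).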
# [6] = Primary qHTS for small molecule stabilizers of the endoplasmic reticulum resident proteome: Secreted ER Calcium Modulated Protein (SERCaMP) assay (AID 1508630); conditions: SH-SY5Y GLuc-SERCaMP (Gaussia luciferase released on ER calcium loss) secretion, thapsigargin, luminescence; series mostly up to 38.4 µM
# Summary of the method: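 The SH-SY5Y reporter protocol was run at 3 concentrations up to 38.3 uM (primary) or 11 concentrations (follow-up): 16 h compound, 100 nM thapsigargin for 4 h, then extracellular luciferase luminescence.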
smiles,measurement,setting,value
COC(=O)N(C)c1c(N)nc(-c2nn(Cc3ccccc3F)c3ncccc23)nc1N,Potency,[1],inactive
same,Potency,[2],inactive
CC(C)c1cc(CNc2nc(Nc3cc(C4CC4)[nH]n3)cc(N3CCN(C)CC3)n2)on1,Potency,[1],0.523 µM (active)
same,Potency,[2],inactive
COc1ccc(C(=O)C2CCN(CC(=O)N(Cc3nc4c(c(=O)[nH]3)COCC4)CC3CC3)CC2)cc1,Potency,[1],inactive
same,Potency,[2],inactive
CN1CCN(C2CCC(n3cc(-c4ccc(Oc5ccccc5)cc4)c4c(N)ncnc43)CC2)CC1 (stereo not given),Potency,[1],11.7 µM (active)
Cc1[nH]nc(C(F)(F)F)c1Cc1sc2c(c1C(=O)N1C[C@](C)(O)CO1)c(=O)n(C)c(=O)n2C(C)C,Potency,[1],inactive
same,Potency,[2],inactive
COc1cc2ncnc(Nc3cccc(Cl)c3F)c2cc1OC(=O)N1CCN(C)C[C@H]1C,Potency,[1],inactive
same,Potency,[2],inactive
Cc1ccc(NC(=O)c2ccc(CN3CC[C@H](N(C)C)C3)c(C(F)(F)F)c2)cc1Nc1nccc(-c2cncnc2)n1,Potency,[1],16.1 µM (active)
same,Potency,[2],inactive
COc1ccc(Cl)c(Nc2nc3ccccc3nc2NS(=O)(=O)c2cccc(NC(=O)C(C)(C)N)c2)c1,Potency,[1],inactive
CC#CC(=O)N1CCC[C@H]1c1nc(-c2ccc(C(=O)Nc3ccccn3)cc2)c2c(N)nccn12,Potency,[1],inactive
same,Potency,[2],inactive
CNCc1ccc(-c2cc(-c3nc(-c4ccc(S(=O)(=O)C(C)C)cc4)cnc3N)on2)cc1,Potency,[1],inactive
same,Potency,[2],inactive
CCO[C@@H]1OC(=O)C[C@@H]1NC(=O)[C@@H]1CCCN1C(=O)[C@@H](NC(=O)c1ccc(N)c(Cl)c1)C(C)(C)C,Potency,[1],inactive
CCOc1cc(C(=O)N2CCC(N3CCN(C)CC3)CC2)ccc1Nc1ncc2c(n1)N(C1CCCC1)c1ccccc1C(=O)N2C,Potency,[1],23.4 µM (active)
C[C@H](Nc1ncnc2nc[nH]c12)c1cc2ccc(F)cc2nc1-c1ccccn1,Potency,[1],inactive
same,Potency,[2],inactive
COCCN1CCN(Cc2ccc(-c3n[nH]c4c3C(=O)c3c(NC(=O)NN5CCOCC5)cccc3-4)cc2)CC1,Potency,[1],0.208 µM (active)
same,Potency,[2],inactive
Cc1nc([C@](C)(O)CO)sc1-c1cnc(N)c(O[C@H](C)c2cc(F)ccc2-n2nccn2)c1,Potency,[1],inactive
same,Potency,[2],inactive
Cc1c(F)cc(C(=O)NC2CC2)cc1-c1c(F)cn2c(C(C)(C)C)nnc2c1F,Potency,[1],inactive
Cc1ccc(NC(=O)Nc2cc(C(F)(F)F)ccc2F)cc1Nc1ccc2c(c1)NC(=O)/C2=C\c1ccc[nH]1,Potency,[1],23.4 µM (active)
same,Potency,[2],inactive
CN1CCN(c2ccc(C(=O)Nc3n[nH]c4ccc(Cc5cc(F)cc(F)c5)cc34)c(NC3CCOCC3)c2)CC1,Potency,[1],16.5 µM (active)
same,Potency,[2],inactive
NC[C@@](O)(c1ccc(Cl)cc1)c1ccc(-c2cn[nH]c2)cc1,Potency,[1],7.39 µM (active)
same,Potency,[2],inactive
COCCOc1cnc2ccn([C@H](C)c3nnc4c(F)cc(-c5cnn(C)c5)cn34)c(=O)c2c1,Potency,[1],inactive
same,Potency,[2],inactive
Cc1ccc(S(=O)(=O)Cc2nc(-c3ccc(C(=O)NCc4cccnc4)cc3)oc2C)cc1,Potency,[1],inactive
same,Potency,[2],inactive
Cc1cc(Nc2cc(N3CCN(C)CC3)nc(/C=C/c3ccccc3)n2)n[nH]1,Potency,[1],5.23 µM (active)
same,Potency,[2],inactive
CCOCc1nc2c(N)nc3ccccc3c2n1CC(C)(C)O,Potency,[1],inactive
same,Potency,[2],inactive
CCCN1CCN(c2ccc(C(=O)NC3(C(=O)NCC#N)CCCCC3)cc2)CC1,Potency,[1],inactive
same,Potency,[2],inactive
CN[C@@H]1[C@H](O[C@H]2[C@H](O[C@@H]3[C@@H](O)[C@H](O)[C@@H](N=C(N)N)[C@H](O)[C@H]3N=C(N)N)O[C@@H](C)[C@]2(O)C=O)O[C@@H](CO)[C@H](O)[C@H]1O,Potency,[1],inactive
same,Potency,[2],inactive
Cc1ccc(-c2ccc3c(ccc4sc5c(c43)NC[C@@H](C)NC5=O)n2)cn1,Potency,[1],18.6 µM (active)
same,Potency,[2],inactive
CCN1CCN(Cc2ccc(Nc3ncc(F)c(-c4cc(F)c5nc(C)n(C(C)C)c5c4)n3)nc2)CC1,Potency,[1],10.4 µM (active)
same,Potency,[2],inactive
COc1ccc(N(C)c2nc(C)nc3ccccc23)cc1,Potency,[1],inactive
same,Potency,[2],inactive
CCN1CCN(Cc2ccc(NC(=O)c3ccc(C)c(NC(=O)c4cncc(-c5cccs5)c4)c3)cc2C(F)(F)F)CC1,Potency,[1],2.94 µM (active)
same,Potency,[2],inactive
COCCOc1ccc(N2CCN(CCn3ncc4c3nc(N)n3nc(-c5ccco5)nc43)CC2)cc1,Potency,[1],inactive
same,Potency,[2],inactive
CC(C)(C)C(=O)CN1C(=O)[C@H](NC(=O)Nc2cccc(C(=O)O)c2)CN(C2CCCCC2)c2ccccc21,Potency,[1],inactive
same,Potency,[2],inactive
COc1cc(C(=O)NC2CCN(C)CC2)c(F)cc1Nc1ncc2c(n1)N(C1CCCC1)CC(F)(F)C(=O)N2C,Potency,[1],14.7 µM (active)
same,Potency,[2],inactive
Cc1cc(O)c(-c2ccc([C@@H](C)CN(C)C)cc2)c2c1[nH]c(=O)c1sccc12,Potency,[1],0.104 µM (active)
same,Potency,[2],inactive
CCNCc1nc2c(N)nc3ccccc3c2n1CC(C)(C)O,Potency,[1],inactive
same,Potency,[2],inactive
O=C(NOCC(O)CO)c1ccc(F)c(F)c1Nc1ccc(I)cc1F (stereo not given),Potency,[1],inactive
same,Potency,[2],inactive
CC1=C(CO)C(=O)O[C@@H]([C@@H](C)[C@H]2CC[C@H]3[C@@H]4C[C@H]5O[C@]56[C@@H](O)C=CC(=O)[C@]6(C)[C@H]4CC[C@]23C)C1,Potency,[1],0.466 µM (active)
same,Potency,[2],inactive
Cc1cccc(Oc2cnc(=O)[nH]c2)c1,Potency,[1],inactive
same,Potency,[2],inactive
CCNC(=O)Nc1ncc(-c2cc(-c3c(C)cc(OC)cc3C)nc(-c3cnccn3)n2)s1,Potency,[1],inactive
same,Potency,[2],inactive
CCN(CC)CCN(Cc1ccc(-c2ccc(C(F)(F)F)cc2)cc1)C(=O)Cn1c(SCc2ccc(F)cc2)nc(=O)c2c1CCC2,Potency,[3],35.5 µM (active)
CC[C@]1(O)CC2CN(CCc3c([nH]c4ccccc34)[C@@](C(=O)OC)(c3cc4c(cc3OC)N(C)[C@H]3[C@@](O)(C(=O)OC)[C@H](OC(C)=O)[C@]5(CC)C=CCN6CC[C@]43[C@@H]65)C2)C1 (stereo not given in full),outcome,[4],inactive
Cc1ccc(N)cc1O,outcome,[5],inactive
CCC(C(=O)O)c1ccc(N2Cc3ccccc3C2=O)cc1 (stereo not given),outcome,[6],inactive
O=C(O)c1ccccc1NCCc1ccccc1,outcome,[6],inactive
CC1(c2nc3c(C(N)=O)cccc3[nH]2)CCCN1 (stereo not given),Potency,[2],inactive
COc1ccc(CC2C(=O)NC(C)C(=O)N(C)C3Cc4ccc(cc4)Oc4cc(ccc4OC4OC(CO)C(O)C(O)C4O)CC(C(=O)NC(C)C(=O)NC(C)C(=O)N2C)N(C)C3=O)cc1 (stereo not given),Potency,[2],inactive
CC(C)CNCc1ccc(-c2ccccc2S(=O)(=O)N2CCCC2)cc1,Potency,[2],inactive
CC1OC2OC(=O)C3(C)CC4=C(CO)C5=C(CC(=O)C4(C)C(C1=O)C23)C(C)(C)OC(=O)C5 (stereo not given),Potency,[2],inactive
O=C(O[C@H]1[C@@H]2C[C@@H]3OC[C@](O)([C@@H]1Cl)[C@H]2C(O[C@@H]1O[C@H](CO)[C@@H](O)[C@H](O)[C@H]1O)O3)c1ccc(O)c(O)c1 (stereo not given in full),Potency,[2],inactive
CC(C)c1nc(-c2ccc(NC(=O)Nc3cccc(C(F)(F)F)c3)c3ccccc23)c2c(N)nccn12,Potency,[2],inactive
COc1ncc(Nc2ncc([C@@H](C)N3CCN(S(C)(=O)=O)CC3)cc2-c2nc(C)nc(N)n2)cc1F,Potency,[2],inactive
CC(C)(O)/C=C/CC(C)(O)C1C(O)CC2(C)C3CCC4C(C)(C)C(=O)CCC4(C)C3CCC12C (stereo not given),Potency,[2],inactive
Cc1onc(C(=O)N2CCN(C(c3ccc(Cl)cc3)c3ccc(Cl)cc3)CC2)c1[N+](=O)[O-],Potency,[2],inactive
COc1ccc(-c2cnc3ccc(NCc4ccc(S(N)(=O)=O)cc4)nn23)cc1OC,Potency,[2],inactive
C=C1CCC2C(C)(C(=O)O)CCCC2(C)C1CCC(C)CC(=O)O (stereo not given),Potency,[2],inactive
CN(C)C(=O)NC1CCC(CCN2CCN(c3cccc(Cl)c3Cl)CC2)CC1 (stereo not given),Potency,[2],inactive
C/C1=C\CCC2=C[C@@H](OC2=O)c2c(C)coc2C1,Potency,[2],inactive
CC/C=C\CCO[C@@H]1O[C@H](CO)[C@@H](O)[C@H](O)[C@H]1O,Potency,[2],inactive
CC1(CCOC2OC(CO)C(O)C(O)C2O)CCC23OC2(C1)C(O)CC1C(C)(C(=O)O)CCCC13C (stereo not given),Potency,[2],inactive
COc1ccc(/C=C\C(=O)O)c(O[C@@H]2O[C@H](CO)[C@@H](O)[C@H](O)[C@H]2O)c1,Potency,[2],inactive
CC1=C2C(O)C(=O)OC(c3ccoc3)C2(C)CCC1O (stereo not given),Potency,[2],inactive
COCC1OC(OC(C)(C)C2CCC3(C)C=C(C4CCC5C4(C)CC(O)C4OC(C(C)(C)OC6OC(CO)C(O)C(O)C6NC(C)=O)CCC45C)CCC3O2)C(NC(C)=O)C(O)C1O (stereo not given),Potency,[2],inactive
CC(=O)O[C@H]1[C@@H](O)[C@H](O[C@H]2[C@@H]3C=CO[C@@H](O[C@H]4O[C@@H](CO)[C@H](O)[C@@H](O)[C@@H]4O)[C@@H]3[C@@]3(CO)O[C@@H]23)O[C@@H](C)[C@@H]1OC(=O)/C=C/c1ccccc1,Potency,[2],inactive
CC(=O)OC1C(OC(=O)c2ccccc2)C2C(C)(C)CC(=O)CC2(C)C23CCC(C)(C2)C(O)CC13 (stereo not given),Potency,[2],inactive
CC(C)[C@H]1CC[C@@]2(O)COC(=O)[C@H]2[C@@H]1/C=C(\CO)C(=O)O,Potency,[2],inactive
Clc1cc2c(NC3CCCC3)nnc(-c3ccncc3)c2cc1Cl,Potency,[2],inactive
NC(=O)Nc1cc(-c2cccc(F)c2)sc1C(=O)NC1CCCNC1 (stereo not given),Potency,[2],inactive
C=C1[C@H](OC(C)=O)[C@H]2[C@@H](OC(C)=O)[C@](C)(OC(C)=O)C[C@]2(OC(C)=O)C(=O)[C@H](C)/C=C/C(C)(C)C(=O)[C@H](OC(=O)C(C)C)[C@H]1OC(C)=O,Potency,[2],inactive
CC1CC(C(O)C(C)(C)O)OC2CC3(C)C4(C)CCC5C(C)(C)C(=O)CCC5(C)C4CCC3(O)C12O (stereo not given),Potency,[2],inactive
COc1cc(Br)c(S(=O)(=O)Nc2ccc(C(F)(F)F)c(O[C@@H]3CCN(C)C3)c2)cc1OC,Potency,[2],inactive
CCOc1ccc(NC(=S)N2CCC(C(O)(c3ccccc3)c3ccccc3)CC2)cc1,Potency,[2],inactive
COc1ccc([C@@]2(O)c3c(ccc(CC=C(C)C)c3O)NC(=O)[C@@H]2OC)cc1,Potency,[2],inactive
CCn1cc(NC(=S)Nc2cc(Cl)ccc2OC)c(C(N)=O)n1,Potency,[2],inactive
